Source: PubChem
Cardio protect: protects H9c2 cardiomyocytes from peroxide injury; H2O2 injury protection, ATPLite, 2 h; protection from H2O2 cell death, % at 20 µM; 360,000 tested, 0.63% active; AID 588492;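 active = compounds giving at least 50% protection of heart cells from peroxide-induced death in the single-dose screen, raw or plate-pattern-corrected value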
NR3A LBD binder: modulators (binders) of human NR3A ligand-binding domain; NR3A LBD differential scanning fluorimetry, Tm shift; 0% = protein alone, 100% = glycine-bound protein; Tm shift relative to glycine control, % at 25 µM; 340,000 tested, 2.5% active;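 active = melting temperature shift of at least 10% of the positive control shift, at one fixed dose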
SUMO Mot1 rescue: inhibitors of SUMOylation pathway: yeast Mot1-301 growth rescue | S. cerevisiae Mot1-301 growth rescue, ATP luminescence, 38.5C; percent above DMSO median, 100 means doubled | growth rescue, % at 18.8 µM | 320,000 tested, 1% active | AID 2716;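 active = every valid replicate shows activation above 250% relative to neutral control wells; inactive = the rest, any valid replicate at or below 250%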
AHR activator: activators of human aryl hydrocarbon receptor | 320,000 tested, 2.5% active | activation, % at 5 µM | AID 2796 | AHR-responsive luciferase reporter cells, luminescence; in the data active = activation above about 47%
AI-2 QS mod: modulates the Vibrio harveyi AI-2 quorum sensing system; Vibrio harveyi JMH597 AI-2 luminescence/OD600 ratio, 9 h; hits give low values; strain lacks LuxN and CqsS sensors; 0 = neutral-control median; activity change, % at 7.5 µM; 300,000 tested, 0.4% active; in the data active = activity change below about -75%, passing the limit was not always enough;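 also: luminescence divided by OD600 gain over 9 h not by final OD600 alone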
NTR1 ag: agonists of human neurotensin receptor NTR1; AID 493036; NTR1-U2OS beta-arrestin-GFP spot imaging, agonist mode; 330,000 tested, 0.17% active; activation, % at 20 µM; P30989;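 active = activation at or above 40% of the spot to cytoplasm intensity ratio, with at least 20 cells analyzed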
Target sequence (P30989 whole entry, looked up): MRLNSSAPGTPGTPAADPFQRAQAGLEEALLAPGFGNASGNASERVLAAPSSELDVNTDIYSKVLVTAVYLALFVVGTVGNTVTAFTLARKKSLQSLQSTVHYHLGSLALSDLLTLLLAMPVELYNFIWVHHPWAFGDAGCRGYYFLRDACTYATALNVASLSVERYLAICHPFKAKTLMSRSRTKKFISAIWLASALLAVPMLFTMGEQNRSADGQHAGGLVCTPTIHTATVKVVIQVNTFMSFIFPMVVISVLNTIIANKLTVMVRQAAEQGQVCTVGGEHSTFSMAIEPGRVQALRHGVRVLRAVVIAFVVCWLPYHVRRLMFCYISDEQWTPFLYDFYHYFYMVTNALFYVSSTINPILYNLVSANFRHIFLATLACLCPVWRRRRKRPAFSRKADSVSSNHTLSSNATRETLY
Of the large screens only hits and unclear results are named; the others gave an inactive call. Sampled rows, rich in hits. Any-hit rate of the full collection: about 6.2%.

Cc1cc(OCC(=O)NCc2cccnc2)c2c(C)cc(=O)oc2c1	none
Cc1cccc(OCCn2c(NC(=O)c3ccco3)nc3ccccc32)c1	Cardio protect 61.6
CC(Oc1cccc(Cl)c1)C(=O)Nc1cc(Cl)ccc1N1CCOCC1 (stereo not given)	NR3A LBD binder 21
COC(=O)[C@@]12OC[C@]34[C@H]([C@@H](O)[C@@H]1O)[C@@]1(C)C(=O)C(O[C@@H]5OC(CO)[C@@H](O)[C@@H](O)[C@@H]5O)=C[C@@H](C)[C@@H]1C[C@H]3OC(=O)[C@H](OC(=O)/C=C(\C)C(C)(C)OC(C)=O)[C@@H]24 (stereo not given in full)	none (no result: Cardio protect, AI-2 QS mod)
CC1(C)CCCC2(C)C(OCCO)=CC(=O)C=C12 (stereo not given)	none (no result: NR3A LBD binder, SUMO Mot1 rescue, AHR activator, AI-2 QS mod, NTR1 ag)
O=C1Nc2ccc(Br)cc2/C1=C/C(=O)c1ccccc1	none (no result: SUMO Mot1 rescue, AHR activator, AI-2 QS mod, NTR1 ag)
O=S(=O)(NNc1ncc(C(F)(F)F)cc1Cl)c1ccccc1	AHR activator 69 (no result: SUMO Mot1 rescue, AI-2 QS mod)
Cc1ccc(NC(=O)c2ncn(CC(=O)NCc3ccccc3)n2)cc1C	none (no result: SUMO Mot1 rescue, AHR activator, AI-2 QS mod)
S=C(NCc1ccc(Cl)cc1Cl)NC1CCCCC1	NR3A LBD binder 32, SUMO Mot1 rescue 645
C=CCn1c(-c2sc3nc(C)cc(C)c3c2N)n[nH]c1=S	AHR activator 100.4
COc1ccc(C2=CC(=O)C[C@H](c3ccc(Cl)cc3)C2)cc1	none (no result: AI-2 QS mod)
N#CCCN(Cc1cccnc1)C(=O)Nc1ccccc1	none
O=C(CCN1CCN(Cc2ccccc2)CC1)Nc1ccccc1Cl	SUMO Mot1 rescue 327
CCCCN1CC(COCc2ccccc2)Oc2cccc(OCCN3C(=O)[C@@H]4[C@H](C3=O)C3C=C[C@H]4C3)c2S1(=O)=O (stereo not given in full)	Cardio protect 71 (no result: SUMO Mot1 rescue, AHR activator, AI-2 QS mod, NTR1 ag)
COc1ccc(OC)c(/C=C/C(=O)N2CCN(S(=O)(=O)c3ccc(C)cc3C)CC2)c1	none (no result: SUMO Mot1 rescue, AI-2 QS mod)
CN1CCN(c2nc3c(c(=O)[nH]c(=O)n3C)n2Cc2ccc(Cl)cc2)CC1	none (no result: AHR activator)
CSc1nc(N(C)C)nc(N(C#N)CCOC(C)=O)n1	SUMO Mot1 rescue 656
O=C(Cc1cccs1)N=Nc1c(O)[nH]c2ccc(Br)cc12	none
CCCCCCCN(c1ccccc1)[C@@H]1C[C@H]2CCCC(=O)N3CC[C@@H](C1)[C@@H]23	NR3A LBD binder 18.8 (no result: SUMO Mot1 rescue, AHR activator, AI-2 QS mod, NTR1 ag)
CC1CC(C)CN(CCC(=O)Nc2ccc(Br)cc2)C1 (stereo not given)	none
CCOC(=O)c1ccc(NC(=O)NCCc2cnc[nH]2)cc1	none
CC(C)Oc1ccc(CCNC(=O)CC2C(=O)NCCN2C)cc1 (stereo not given)	none
O=C1C[C@@H]2c3c(cccc3CN1Cc1ccc(Br)cc1)C[C@@H](O)[C@H]2O	none (no result: SUMO Mot1 rescue, AHR activator, AI-2 QS mod, NTR1 ag)
Cc1csc2ncc(C(=O)Nc3ccccc3F)c(=O)n12	AHR activator 60
Nc1cc(N)cc(C(=O)c2ccccc2)c1	none (no result: NR3A LBD binder, SUMO Mot1 rescue, AHR activator, AI-2 QS mod, NTR1 ag)
O=C(NCCCN1CCOCC1)c1ccc(Sc2ccccc2Cl)c([N+](=O)[O-])c1	NR3A LBD binder 17.8
Cc1nnsc1Sc1ccccc1C(=O)O	SUMO Mot1 rescue 376
Cc1noc(C(=O)N2CCN(c3ccc(F)cc3)CC2)c1Cl	AHR activator 48
Cc1sc2nc(CSc3nnnn3-c3ccc(Cl)cc3)[nH]c(=O)c2c1C	AHR activator 50.8
FC(F)(F)c1nc2cc3nc4ccccc4[nH]c3cc2n1	AHR activator 54.8
CCOc1ccc(NC(=O)Nc2cc(C(=O)O)ccc2N2CC3CC(C2)c2cccc(=O)n2C3)cc1 (stereo not given)	NR3A LBD binder 11.4
N#Cc1cccc2cnccc12	SUMO Mot1 rescue 329.1
O=C(Nc1nccs1)c1ccc2nccnc2c1	AHR activator 53
COc1ccccc1Nc1nc(NCc2ccco2)nc(N)c1[N+](=O)[O-]	none (no result: AI-2 QS mod)
CC(C)c1c(C(=O)N/N=C/c2cccs2)nnn1-c1nonc1N	none
N/C(=N\OC(=O)CCC1CCCCC1)c1cccc([N+](=O)[O-])c1	none
COC(=O)C1CCN(C(c2ccc(OC)c(OC)c2)c2sc3nc(C)nn3c2O)CC1 (stereo not given)	NR3A LBD binder 13
CCCCNS(=O)(=O)c1ccc(NC(=O)C(Sc2ccccc2)c2ccccc2)cc1 (stereo not given)	NR3A LBD binder 21 (no result: NTR1 ag)
O=C(Nc1ccccc1)Nc1csc2ccccc12	NR3A LBD binder 31, AHR activator 61
CCCCN(C(=O)c1ccccc1OCc1ccc(F)cc1)c1c(N)n(CC(C)C)c(=O)[nH]c1=O	none
COc1ccc(/C=N/NC(=O)Cc2csc(Nc3cccc(C(F)(F)F)c3)n2)cc1C	NR3A LBD binder 21.7
CC(C)CCn1cnc2c([nH]c3cccc(Cl)c32)c1=O	AHR activator 60
CC(C)Oc1ccc(/C(O)=C2/C(=O)C(=O)N(CCN3CCNCC3)C2c2ccc(C(C)C)cc2)cc1 (stereo not given)	none
CC(=O)/C=C\c1cn(-c2ncc(C(F)(F)F)cc2Cl)c2ccccc12	NR3A LBD binder 13.6
O=C(NCCCCCCNC(=O)OCc1ccccc1)OCc1ccccc1	none (no result: SUMO Mot1 rescue, AHR activator, AI-2 QS mod, NTR1 ag)
O=C(NCc1cccc2ccccc12)c1cccs1	none (no result: AI-2 QS mod)
CN(C)c1ccc(NC(=O)c2ccc(COc3cccc(Cl)c3)o2)cc1	AHR activator 71
CC(=O)Nc1ccc(S(=O)(=O)NNC(=S)NCc2ccco2)cc1	none
O=C(NC1CCCCC1)c1cccc(NC(=O)c2ccccc2Cl)c1	none (no result: NR3A LBD binder, SUMO Mot1 rescue, AHR activator, AI-2 QS mod, NTR1 ag)
C#CCOCCOCCOCCNc1nc(N2CCN(C(=O)[C@H](CC(N)=O)n3cc(C(N)[C@@H](C)CC)nn3)CC2)nc(N2CCN(C(=O)[C@H](CCC(=O)O)n3cc([C@@H](N)CCCCN)nn3)CC2)n1 (stereo not given in full)	none (no result: AI-2 QS mod)
O=c1oc2ccc3ccccc3c2cc1-c1nnc(-c2ccccc2)o1	Cardio protect 80
O=C(NCc1ccc(F)cc1)c1cc(C2CCCN(C(=O)C3CCCCC3)C2)on1 (stereo not given)	none (no result: NR3A LBD binder, SUMO Mot1 rescue, AHR activator, AI-2 QS mod, NTR1 ag)
COc1ccc2oc(C(=O)NCCC(C)C)c(C)c2c1	none
CCCCCCC1CC(CSc2ncn[nH]2)OC1=O (stereo not given)	NR3A LBD binder 14.9
Cc1cc(Nc2ccc([N+](=O)[O-])cc2)c2ccccc2n1	none
O=C(Nc1nc(-c2cc3ccccc3oc2=O)cs1)c1ccc(Br)o1	NR3A LBD binder 29
O=C(OCc1cn([C@@H]2C[C@H](c3ccccc3)N(C(=O)C3CCCCC3)C[C@H]2O)nn1)c1ccccc1	none (no result: NR3A LBD binder, SUMO Mot1 rescue, AHR activator, AI-2 QS mod, NTR1 ag)
C=CCn1c(=NC(=O)C2CC2)sc2cc(NC(C)=O)ccc21	AHR activator 62.0
CS(=O)(=O)c1ccccc1C(=O)Nc1cc(Cl)ccc1-n1cncn1	none
CC(C)/C=C1\CCc2c([nH]c3ccccc23)C1=O	AHR activator 57
FC(F)(F)c1cccc(NC(=S)NNC(=S)Nc2ccc(Cl)cc2)c1	AI-2 QS mod inconclusive (no result: Cardio protect, NR3A LBD binder)
CN(CC(=O)Nc1ccc(F)cc1)C(=O)c1cn(-c2ccccc2)nc1-c1cccs1	NR3A LBD binder 23.6 (no result: AI-2 QS mod)
COc1ccc(CCNc2nc(-c3ccc(O)cc3)cs2)cc1OC	none
Cc1cc(C(=O)CN2C(=O)c3ccccc3C2=O)c(C)n1C1CC1	NR3A LBD binder 17.3
CC(C)=C[C@H]1C[C@H](C)[C@H]2CC[C@H](C)c3c(O[C@@H]4OC[C@@H](O)[C@H](O)C4O)c(O)c(C)c1c32 (stereo not given in full)	NR3A LBD binder 29 (no result: AI-2 QS mod)
CCN(CC)c1ccc2cc(-c3nnc(-c4ccccc4)o3)c(=O)oc2c1	NR3A LBD binder 32
